Measurements taken from the supplement of paper PMC11865577.
Structures can show the parent of a compound that is named as a salt.

Test system: SARS-CoV-2 low-rank motif (SARS-low)
Experiment: normalised indicator fluorescence (fraction of RNA + indicator signal without compound); higher = less displacement of indicator (weaker competition)
Conditions: compound concentration: 5 uM; 30 min; indicator: TO-PRO-1 0.1 uM; RNA concentration: 0.1 uM
Procedure, shortened: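 Displacement screen in 96-well plates: TO-PRO-1 or TO-PRO-3 indicator with RNA in 20 mM phosphate pH 7.0, 20 mM NaCl, 80 mM KCl. Each compound was added as 0.25 μL of 1 mM DMSO stock (about 5 uM final), and fluorescence was read after 30 min on an Infinite 200 PRO (excitation 485 or 620 nm). Values are indicator fluorescence after subtracting the buffer-plus-indicator blank, divided by the no-compound RNA-plus-indicator signal. Each is the mean of two independent experiments.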

Compound	normalised indicator fluorescence
O=CN1CC/C(=C/c2ccc3c(c2)OCO3)C1=O	1.02
CC(C)N(CCCCOCC(=O)NS(C)(=O)=O)c1cnc(-c2ccccc2)c(-c2ccccc2)n1 [Selexipag]	1.21
CN(C)CCCN1c2ccccc2CCc2ccc(Cl)cc21 [Clomipramine hydrochloride]	1.07
NC(=O)N/N=C/c1ccc([N+](=O)[O-])o1 [Furacilin]	1.11
CC(=O)O[C@H]1C[C@@]2(C)[C@@H](C[C@@H](O)[C@H]3[C@@]4(C)CC[C@@H](O)[C@@H](C)[C@@H]4CC[C@@]32C)/C1=C(\CCC=C(C)C)C(=O)O [Sodium fusidate]	1.11
C[C@@H]1O[C@@H](Oc2c(-c3cc(O)c(O)c(O)c3)oc3cc(O)cc(O)c3c2=O)[C@H](O)[C@H](O)[C@H]1O [Myricetrin]	0.999
CNC(=O)c1ccc(C)c(-n2c(C)cc(OCc3ccc(F)cc3F)c(Br)c2=O)c1	1.01
COC1=C(OC)C(=O)C(CCCCCCCCCCO)=C(C)C1=O [Idebenone]	1.21
Cn1cc(-c2ccc3c(c2)CCN3C(=O)Cc2cccc(C(F)(F)F)c2)c2c(N)ncnc21	1.35
O=c1c(O)c(-c2ccccc2)oc2cc(O)cc(O)c12 [Galangin]	1.12
Nc1ncnc2c1ncn2[C@@H]1O[C@H](CO)[C@@H](O)[C@@H]1O [Vidarabine]	1.11
O=c1ccc2ccc(O)c(O)c2o1 [Daphnetin]	1.04
N#CC(c1ccnc(OCc2ccc(CN3CCOCC3)cc2)n1)c1nc2ccccc2s1 (stereo not drawn)	1.59
